Measurements: PubChem BioAssay AID1159580 (chemical genetic matrix, 2015)
Hit rate of the full screen: of about 5,500 compounds, about 2,000 (36%) were called active. Not shown: some 18% with an inconclusive outcome. Rule as the data show it: active = normalized growth mostly below about 0.91 (no sharp cut-off); inconclusive = no clear call, values can overlap the other calls; inactive = mostly above about 0.92. Some of the results follow.

Test: chemical genetic growth profiling, strain panel (AID 1159580);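 also: tested at 20 µM; growth read once vehicle control cultures reached saturation at 30 °C; 1 = growth at the plate median or of vehicle wells; lower values mean less growth of the strain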
Conditions: S. cerevisiae deletion strains, growth OD
[1] = locus YAL021C, strain ccr4, hits give low values
[2] = locus YAL026C, strain drs2, hits give low values
[3] = locus YAL030W, strain snc1, hits give low values
[4] = locus YBL061C, strain skt5, hits give low values
[5] = locus YBR009C, strain hhf1, hits give low values
[6] = locus YBR023C, strain chs3, hits give low values
[7] = locus YBR171W, strain sec66, hits give low values
[8] = locus YBR231C, strain swc5, hits give low values
[9] = locus YBR279W, strain paf1, hits give low values
[10] = locus YCL011C, strain gbp2, hits give low values
[11] = locus YCL016C, strain dcc1, hits give low values
[12] = locus YCL061C, strain MRC1, hits give low values
[13] = locus YCL069W, strain vba3, hits give low values
[14] = locus YCR088W, strain abp1, hits give low values
[15] = locus YDL005C, strain med2, hits give low values
[16] = locus YDL040C, strain nat1, hits give low values
[17] = locus YDR001C, strain nth1, hits give low values
[18] = locus YDR069C, strain doa4, hits give low values
[19] = locus YDR137W, strain rgp1, hits give low values
[20] = locus YDR159W, strain sac3, hits give low values
[21] = locus YDR297W, strain sur2, hits give low values
[22] = locus YDR334W, strain swr1, hits give low values
[23] = locus YDR335W, strain msn5, hits give low values
[24] = locus YDR392W, strain spt3, hits give low values
[25] = locus YEL003W, strain gim4, hits give low values
[26] = locus YEL037C, strain rad23, hits give low values
[27] = locus YEL061C, strain CIN8 (second series), hits give low values
[28] = locus YER015W, strain faa2, hits give low values
[29] = locus YER016W, strain bim1, hits give low values
[30] = locus YER111C, strain swi4, hits give low values
[31] = locus YER155C, strain BEM2 (second series), hits give low values
[32] = locus YFR010W, strain ubp6, hits give low values
[33] = locus YGL167C, strain pmr1, hits give low values
[34] = locus YGL173C, strain kem1, hits give low values
[35] = locus YGL227W, strain vid30, hits give low values
[36] = locus YGL240W, strain doc1, hits give low values
[37] = locus YGL253W, strain hxk2, hits give low values
[38] = locus YHR013C, strain ard1, hits give low values
[39] = locus YHR027C, strain rpn1, hits give low values
[40] = locus YHR030C, strain SLT2, hits give low values
[41] = locus YHR079C, strain IRE1, hits give low values
[42] = locus YHR142W, strain chs7, hits give low values
[43] = locus YJL092W, strain hpr5, hits give low values
[44] = locus YJL095W, strain BCK1 (second series), hits give low values
[45] = locus YJL095W, strain BCK1, hits give low values
[46] = locus YJL115W, strain asf1, hits give low values
[47] = locus YJL129C, strain trk1, hits give low values
[48] = locus YJL154C, strain vps35, hits give low values
[49] = locus YJL164C, strain tpk1, hits give low values
[50] = locus YJL166W, strain qcr8, hits give low values
[51] = locus YJR066W, strain TOR1, hits give low values
[52] = locus YKL160W, strain elf1, hits give low values
[53] = locus YKR026C, strain gcn3, hits give low values
[54] = locus YKR091W, strain srl3, hits give low values
[55] = locus YLL001W, strain dnm1, hits give low values
[56] = locus YLL026W, hits give low values
[57] = locus YLL041C, strain sdh2, hits give low values
[58] = locus YLR027C, strain aat2, hits give low values
[59] = locus YLR113W, strain HOG1, hits give low values
[60] = locus YLR221C, strain rsa3, hits give low values
[61] = locus YLR258W, strain gsy2, hits give low values
[62] = locus YLR262C, strain YPT6 (second series), hits give low values
[63] = locus YLR320W, strain mms22, hits give low values
[64] = locus YLR342W, strain FKS1, hits give low values
[65] = locus YLR357W, strain rsc2, hits give low values
[66] = locus YLR370C, strain arc18, hits give low values
[67] = locus YLR384C, strain iki3, hits give low values
[68] = locus YML120C, strain ndi1, hits give low values
[69] = locus YMR058W, strain fet3, hits give low values
[70] = locus YMR125W, strain sto1, hits give low values
[71] = locus YMR129W, hits give low values
[72] = locus YMR205C, strain PFK2, hits give low values
[73] = locus YMR231W, strain pep5, hits give low values
[74] = locus YNL071W, strain lat1, hits give low values
[75] = locus YNL183C, strain NPR1, hits give low values
[76] = locus YNL209W, strain ssb2, hits give low values
[77] = locus YNL248C, strain rpa49, hits give low values
[78] = locus YNL322C, strain KRE1 (second series), hits give low values
[79] = locus YNR049C, strain mso1, hits give low values
[80] = locus YOR001W, strain rrp6, hits give low values
[81] = locus YOR070C, strain gyp1, hits give low values
[82] = locus YOR080W, strain dia2, hits give low values
[83] = locus YOR083W, strain WHI5, hits give low values
[84] = locus YOR106W, strain vam3, hits give low values
[85] = locus YOR231W, strain MKK1, hits give low values
[86] = locus YOR265W, strain rbl2, hits give low values
[87] = locus YOR270C, strain vph1, hits give low values
[88] = locus YOR290C, strain snf2, hits give low values
[89] = locus YPL051W, strain arl3, hits give low values
[90] = locus YPL078C, strain atp4, hits give low values
[91] = locus YPL106C, strain sse1, hits give low values
[92] = locus YPL240C, strain hsp82, hits give low values
[93] = locus YPL256C, strain CLN2, hits give low values

Measured: normalized growth

C=CCSC[C@@H](N)C(=O)O
inactive: [1] 0.993 | [2] 0.986 | [3] 1.01 | [4] 0.996 | [5] 1 | [6] 0.987 | [7] 0.984 | [8] 1 | [9] 1 | [10] 0.982 | [11] 0.998 | [12] 0.981 | [13] 0.99 | [14] 0.994 | [15] 0.988 | [16] 1.01 | [17] 0.986 | [18] 0.994 | [19] 1.01 | [20] 0.991 | locus YDR195W, strain ref2 0.985 | [21] 1 | [22] 0.987 | [23] 0.997 | [24] 0.996 | [25] 0.996 | [26] 1.01 | [27] 0.999 | [28] 0.992 | [29] 1.01 | [30] 1.01 | [31] 1.03 | [32] 0.986 | [33] 0.992 | [34] 0.999 | [35] 0.986 | [36] 1 | [37] 0.993 | [38] 1 | [39] 1.01 | [40] 0.943 | [41] 0.96 | [42] 0.978 | [43] 0.989 | [44] 1.01 | [45] 0.936 | [46] 0.989 | [47] 0.992 | [48] 0.982 | [49] 1 | [50] 1 | [51] 0.901 | [52] 0.985 | [53] 0.986 | [54] 1.01 | [55] 0.987 | [56] 0.993 | [57] 0.985 | [58] 0.993 | [59] 0.973 | [60] 0.994 | [61] 0.99 | [62] 0.995 | [63] 1.01 | [64] 1.02 | [65] 1.01 | [66] 0.999 | [67] 0.993 | [68] 0.986 | [69] 0.992 | [70] 0.986 | [71] 0.985 | [72] 1 | [73] 0.998 | [74] 1 | [75] 0.914 | [76] 0.991 | [77] 0.995 | [78] 1 | [79] 0.997 | [80] 0.997 | [81] 0.992 | [82] 1 | [83] 1.02 | [84] 1 | [85] 0.968 | [86] 0.996 | [87] 1 | [88] 0.993 | [89] 0.998 | [90] 0.999 | [91] 0.986 | [92] 0.999 | [93] 0.948

C=CCSCC=C
inactive: [1] 0.972 | [2] 0.971 | [3] 0.962 | [4] 0.979 | [5] 0.981 | [6] 0.987 | [7] 0.965 | [8] 1.03 | [9] 0.992 | [10] 0.966 | [11] 0.975 | [12] 0.972 | [13] 0.98 | [14] 0.99 | [15] 0.985 | [16] 0.993 | [17] 0.96 | [18] 0.947 | [19] 0.971 | [20] 0.991 | locus YDR195W, strain ref2 0.961 | [21] 0.982 | [22] 0.935 | [23] 0.987 | [24] 0.916 | [25] 0.986 | [26] 0.972 | [27] 0.982 | [28] 0.958 | [29] 0.991 | [30] 0.966 | [31] 0.974 | [32] 0.953 | [33] 0.971 | [34] 0.941 | [35] 0.986 | [36] 0.981 | [37] 0.967 | [38] 0.957 | [39] 0.96 | [40] 1.03 | [41] 1.03 | [42] 0.934 | [43] 0.961 | [44] 0.996 | [45] 1.03 | [46] 0.938 | [47] 0.95 | [48] 0.978 | [49] 0.981 | [50] 0.977 | locus YJL187C, strain SWE1, hits give low values 0.986 | [51] 0.931 | [52] 1 | [53] 0.989 | [54] 0.983 | [55] 0.966 | [56] 0.974 | [57] 0.975 | [58] 0.953 | [59] 1.02 | [60] 0.973 | [61] 0.989 | [62] 0.983 | [63] 0.995 | [64] 0.983 | [65] 0.963 | [66] 0.977 | [67] 0.99 | [68] 0.973 | [69] 0.97 | [70] 0.966 | [71] 0.979 | [72] 0.969 | [73] 0.98 | [74] 0.991 | [75] 0.94 | [76] 0.985 | [77] 0.98 | [78] 0.955 | [79] 0.964 | [80] 0.992 | [81] 0.976 | [82] 0.974 | [83] 0.989 | [84] 0.977 | [85] 1.02 | [86] 1.01 | [87] 0.945 | [88] 0.903 | [89] 0.991 | [90] 0.988 | [91] 0.943 | [92] 0.974 | [93] 1.03
